# Laboratory results taken from PubChem BioAssay (Tox21).
# Values joined by “and” are separate entries in the source; they are usually repeats but may differ in a detail not shown here. Equal entries are not always repeated. Results filed as inconclusive are left out. A call without a number means that no potency is given here. Some compounds were tested as several samples or in several runs, with calls that do not always agree. Active and inactive are the calls of the source. Calls follow the shape of the dose curve; as a rule, active = well fitted cell-killing curve with a large enough effect in the repeat runs; inconclusive = weak or mixed curves; inactive = flat fitted curve, though single readings scatter.
# Test: qHTS RealTime-Glo MT Cell Viability Assay in HepG2 cells - 24 hour (AID 1224867); also: nearly all actives have a fitted effect of over 50% in size
# Conditions: RealTime-Glo luminescence; series mostly up to 76.8 µM
# Text: U.S. Tox21 Program National Center for Advancing Translational Sciences [NCATS] NIH Chemical Genomics Center [NCGC] U.S. Environmental Protection Agency [EPA] National Institutes of Environmental Health Sciences [NIEHS] National Toxicology Program [NTP] U.S. Food and Drug Administration [FDA] Tox21 Assay Overview: Measure of cell viability is critical in the cell-base assay. Analysis of cell viability is necessary for the characterization of cell responses to cytotoxic drugs and environmental stress. A RealTime-Glo MT Cell Viability Assay to monitor cell viability in real time of continues cell culture during 40 hours of compound treatment was used to screen Tox21 10K library compounds in HepG2 cells. The RealTime-Glo MT Cell Viability Assay is a nonlytic, homogeneous, bioluminescent method to measure cell viability in real time using a simple, plate-based method. The assay involves adding NanoLuc luciferase and a cell-permeant prosubstrate to cells in culture. Viable cells reduce the proprietary prosubstrate to generate a substrate for NanoLuc luciferase. This substrate diffuses from cells into the surrounding culture medium, where it is rapidly used by the NanoLuc Enzyme to produce a luminescent signal. The signal correlates with the number of viable cells, making the assay well suited for cytotoxicity studies.
# Tox21 Assay Protocol Summary: The mixture of HepG2 cell suspension and reagents were dispensed at 600cells/6 ul/well in 1536-well tissue culture treated black solid bottom plates using a Multidrop dispenser. After the assay plates were incubated at a 37 C/5% CO2 incubator for 5 hours, 23 nL of compounds dissolved in DMSO, positive and negative controls was transferred to the assay plate by a pintool work station. The plates were incubated at 37 C for 40 hours. The luminescence intensity were measured at 0h, 8h, 16h, 24h, 32h and 40h time points using ViewLux plate reader during compound treatment.
# Potency is read from the fitted curve at half-maximal effect.
SMILES,Potency,"activity change, negative = cytotoxicity"
N#C/C=C/c1ccccc1,inactive,–
COC[C@H](C)N(C(=O)CCl)c1c(C)csc1C,inactive,–
CC(C)(C)C(O)C(Oc1ccc(-c2ccccc2)cc1)n1cncn1 (stereo not given),inactive,–
[Cl][Sb]([Cl])[Cl],inactive,–
Fc1ccc(Oc2ccnc3cc(Cl)cc(Cl)c23)cc1,inactive,–
CCCCCCCCCCCCCN1CC(C)OC(C)C1 (stereo not given),inactive,–
CC(=[OH+])/C=C(/C)[O-].CC(=[OH+])/C=C(\C)[O-].CC(=[OH+])/C=C(\C)[O-].[Al],inactive,–
Oc1ccccc1Br,inactive,–
CCc1nn(C)c(C(=O)NCc2ccc(C(C)(C)C)cc2)c1Cl,inactive,–
CN(CCCC(O)c1cccnc1)N=O (stereo not given),inactive,–
CN(C)C(=S)S,inactive and 11 µM (active),–
N#CCc1ccc(Cl)cc1,inactive,–
Cc1c(Cl)c(=O)oc2cc(OP(=O)(OCCCl)OCCCl)ccc12,inactive,–
Nc1ccccc1C(=O)OC/C=C/c1ccccc1,inactive,–
Clc1ccc(COC(Cn2ccnc2)c2ccc(Cl)cc2Cl)cc1 (stereo not given),43.5 µM (active),–
O=S(=O)(c1ccc(Cl)cc1)c1ccc(Cl)cc1,inactive,–
Oc1ccc(C2(c3ccc(O)cc3)CCCCC2)cc1,inactive,–
CC(C)CCCCCOC(=O)c1ccccc1C(=O)OCCCCCC(C)C,inactive,–
O=[N+]([O-])c1c2ccccc2cc2ccccc12,inactive,–
COc1ccc(OC)c(C=O)c1,inactive,–

SMILES,Potency,"activity change, negative = cytotoxicity"
Clc1ccc(CO/N=C(\Cn2ccnc2)c2ccc(Cl)cc2Cl)c(Cl)c1,23.9 µM (active),–
CCC(C)(C)C(=O)OC1=C(c2ccc(Cl)cc2Cl)C(=O)OC12CCCCC2,inactive,–
C[C@]12CC[C@@H]3c4ccc(OC(=O)N(CCCl)CCCl)cc4CC[C@H]3[C@@H]1CC[C@@H]2O,inactive,–
OC(Cc1ccccc1Cl)(Cn1cncn1)C1(Cl)CC1 (stereo not given),inactive,–
C=CC(=O)N(C)C,inactive,–
BrC(Br)Br,inactive,–
N#Cc1ccccc1Cl,inactive,–
ClCCN1CCOCC1,inactive,–
CC(C)N1C(=O)N(c2ccccc2)CSC1=NC(C)(C)C,inactive,–
CC(C)CC(C)N (stereo not given),inactive,–
Brc1c(Br)c(Br)c(Oc2c(Br)c(Br)c(Br)c(Br)c2Br)c(Br)c1Br,–,-1.54% [at 15.8 µM] (inactive)
CCCN(CCC)CCc1c[nH]c2ccccc12,inactive,–
O=C(O)C1C2CCC(O2)C1C(=O)O (stereo not given),inactive,–
CCc1cc(C)cc(CC)c1-c1c(OC(=O)C(C)(C)C)n2n(c1=O)CCOCC2,inactive,–
ClC1=C(Cl)[C@]2(Cl)[C@@H]3[C@@H]4C[C@@H]([C@H]5O[C@@H]45)[C@@H]3[C@@]1(Cl)C2(Cl)Cl,43.6 µM (active),–
N#CCCO,inactive,–
C1CCC2CCCCC2C1 (stereo not given),inactive,–
COC(=O)N(C(=O)N1COC2(C(=O)OC)Cc3cc(Cl)ccc3C2=N1)c1ccc(OC(F)(F)F)cc1 (stereo not given),inactive,–
CC(C)[C@H](C(=O)OC(C#N)c1cccc(Oc2ccccc2)c1)c1ccc(OC(F)F)cc1 (stereo not given in full),inactive,–
ClC(Cl)=C(c1ccc(Cl)cc1)c1ccc(Cl)cc1,inactive,–
